The campaign covered roughly 4,100 compounds. About 1,600 (39%) were called active. Another 25% or so got no clear call; they are omitted. Some of the results follow. A number with no mark means an inactive call. Calls follow the shape of the dose curve; as a rule, active = well fitted inhibition curve with a large enough effect; inconclusive = small, poorly fitted or top-dose-only effect; inactive = no such curve, though single readings can be large or run the other way.

The values that follow come from PubChem BioAssay AID1347416 (National Center for Advancing Translational Sciences (NCATS), 2020).
% is scaled to controls: 0 for no effect and ±100 for the full control effect; potency is read from the fitted curve at half-maximal effect.

The nature of this test: qHTS Validation assay for Inhibitors of Plasmodium falciparum Dd2 growth in vitro. Also: nearly all actives have a fitted effect of over 70% in size. To be noted: P. falciparum Dd2 in RBCs, SYBR Green growth, 72 h; series mostly up to 28.7 µM; activity change, negative = inhibition: at the top concentration. In short, it runs like this:
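P. falciparum Dd2-infected red blood cells (2.5% hematocrit, 0.3% parasitemia) grown 72 h at 37 °C under 5% O2 with compounds in a titration, 29 uM to 0.5 nM final. Growth read as SYBR Green-1 fluorescence after ~16 h lysis; artesunate 300 nM as positive control.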
On the technique in general: In qHTS, concentration-response curves come from the screen itself.
For the compound `CN(C)c1cc(N2CCCC(NC(=O)NCc3ccccc3)C2)ncn1` (centres undefined), the “activity change, negative = inhibition” value is -4.58%. Take `CCOc1ccc(C(=O)Nc2cc(C)on2)cc1`: the “activity change, negative = inhibition” value was -10.9%. Turning to `Cc1csc2nc(COc3ccc(NC(=O)c4ccccc4F)cc3)cc(=O)n12`, the “activity change, negative = inhibition” value was 26.8%. On to `COc1ccc(NC(=O)c2sc3nc4c(c(-c5ccc(OC)cc5)c3c2N)C(=O)CC(C)(C)C4)cc1`, for which the Potency is 1.88 µM (active).

As to `CCC1CCCCN1CCCNC(=O)c1ccc2c(c1)sc1nc(-c3ccc(F)cc3)cn12` (centres undefined), the Potency was 1.5 µM (active). As to `COC(=O)c1[nH]c2cccc(Cl)c2c1NC(=O)CN1CCCCC1C` (centres undefined), the “activity change, negative = inhibition” value is -8.86%. Turning to `CCOC(=O)C1CCN(Cc2cc(Cl)c3ccccc3c2O)CC1`, the Potency was 1.88 µM (active).

As for `CCOc1ccc(-c2cc3c(=O)n(CCNC(=O)c4ccc(C#N)cc4)ccn3n2)cc1`, the “activity change, negative = inhibition” value was -7.04%.

In the case of `COc1ccc(CCNc2ncnc3c2cnn3-c2ccc(F)cc2)cc1`, the “activity change, negative = inhibition” value was 22.9%.

`C=C(C)COc1ccc(-c2[nH]ncc2-c2ccc(OC)c(OC)c2)c(O)c1`: the Potency is 6.68 µM (active). Consider `Oc1ccc(-c2nc(C3CC3)nc3c2CCN(CC2CCCCC2)CC3)cc1`, for which the Potency was 4.73 µM (active).

As to `CC(=O)Nc1nc2ccccc2n1Cc1ccc(Cl)cc1`, the Potency is 8.41 µM (active). On to `Cc1cc(C)cc(Nc2cc(C)nc3nc(C)nn23)c1`, for which the Potency was 5.31 µM (active).

For the compound `O=C(Cc1cccs1)NC1CCN(c2cc(C(F)(F)F)ncn2)CC1`, the “activity change, negative = inhibition” value was 10%.

With `CCOC(=O)c1c(CSC(=N)N)n(-c2ccc(C)cc2)c2cc(Br)c(OC(C)=O)cc12`, the Potency is 5.96 µM (active).

On to `CC(C)c1ccc(CN2CC(CNc3cccnc3)C3(C2)CN(c2ccccc2)C3)cc1` (centres undefined), for which the Potency is 4.85 µM (active).

Turning to `COc1ccc(-c2cc(C[C@@H]3CC[C@H](O)[C@@H](CNCc4ccccc4OC)O3)no2)cc1`, the Potency was 3.44 µM (active). As for `O=C(Nc1ccc([C@@H](O)[C@H]2COCC(=O)N2Cc2ccc(F)cc2)cc1)c1ccc2c(c1)OCO2`, the “activity change, negative = inhibition” value is -12.2%. Take `O=C1Nc2ccc(-c3cccc(C(F)(F)F)c3)cc2C(=O)N2CCN(C(=O)c3ccccc3)C[C@H]12`: the “activity change, negative = inhibition” value was -28.5%. Consider `CCN1CCN(Cc2ccc(NC(=O)c3cc(NC(=O)c4nccnc4N)cc(OC)c3)cc2C(F)(F)F)CC1`, for which the Potency was 4.73 µM (active). Consider `O=C(Nc1ncccc1O)c1ccc(NS(=O)(=O)c2ccc3[nH]c(=O)[nH]c3c2)cc1`, for which the Potency is 0.422 µM (active). Take `CN1CCC2(C1)CN(Cc1ccccc1)c1ccc(C(=O)Nc3ccc(F)cc3)cc12` (centres undefined): the Potency was 19.3 µM (active). Consider `Cc1ccccc1NC(=O)c1cc(C(=O)c2cc(Cl)ccc2O)cn(-c2ccccc2C)c1=O`, for which the Potency is 0.376 µM (active). As for `c1ccc(Cn2c(Sc3nnnn3-c3ccccc3)nnc2-c2ccccc2)cc1`, the Potency was 7.5 µM (active). Same read-out and setting: then `Cc1ccccc1NC(=O)c1c(NC(=O)c2ccco2)sc2c1CCC(C(C)(C)C)C2` (centres undefined), with 13.3 µM (active). In the case of `O=C(Nc1cccc(C(F)(F)F)c1)c1nc2c(o1)CCN(Cc1cccc(F)c1)CC2`, the “activity change, negative = inhibition” value was 13.4% [at 43.1 µM]. With `Cc1cc(N2CCN(C3CCCCC3)CC2)nc2cccc(O)c12`, the Potency is 5.31 µM (active). For `Cc1cc(N(C)Cc2ccccc2)nc2cc(O)ccc12`, the Potency was 2.37 µM (active). Consider `COC(=O)c1nn(-c2ccc3c(c2)CCN3C(C)=O)cc1O`, for which the “activity change, negative = inhibition” value was 45.4%. Turning to `CNS(=O)(=O)c1cn(CC(=O)N2CCN(c3ccc(C(C)=O)cc3)CC2)cc1S(=O)(=O)NC`, the “activity change, negative = inhibition” value is 41.4%.

For the compound `COc1cnc(-c2ccccn2)nc1Sc1c(Cl)cccc1Cl`, the Potency was 2.99 µM (active). In the case of `CCOC(=O)CCn1nc(-c2ccc(C)cc2)c2ccccc2c1=O`, the “activity change, negative = inhibition” value was -3.49%. Regarding `Cn1cccc1C(=O)N1CC[C@H](NC(=O)Nc2ccc(F)cc2F)[C@H]1C(=O)N[C@H](Cc1ccccc1)C(N)=O`, the “activity change, negative = inhibition” value was 35.9%. On to `Cc1cccc(Nc2nc(NCc3ccco3)c3ccccc3n2)c1`, for which the Potency was 4.73 µM (active). For the compound `O=C(NC[C@H]1O[C@H](Cc2cc(CN3CCNCC3)on2)CC[C@@H]1O)c1ccccc1F`, the “activity change, negative = inhibition” value is 88%. Consider `CCc1cccc(C)c1Nc1c(-c2cccc(O)c2)nc2sccn12`, for which the “activity change, negative = inhibition” value was 0.531%. The same measure, in the same setting: to `CCc1nc2cc(N3CCC(C(=O)NCc4ccc5c(c4)OCO5)CC3)cnc2nc1CC` belongs -21.2%. Turning to `CC(C)[N+](C)(C)CC(O)COc1cccc2ccccc12` (centres undefined), the “activity change, negative = inhibition” value is 32.3%. Regarding `CCc1cc(=O)oc2cc(C)cc(OCC(=O)NCC(O)c3ccccc3)c12` (centres undefined), the Potency is 6.68 µM (active). For the compound `O=[S+]([O-])(NCC1CN(Cc2ccc(O)cc2)CC12CN(c1ccccc1)C2)c1ccccc1` (centres undefined), the Potency was 6.68 µM (active). For the compound `CCOc1ccc(CCNC(=O)c2ccc3c(c2)N(Cc2ccccc2F)C(=O)c2ccccc2S3=O)cc1OCC` (centres undefined), the Potency is 10.6 µM (active). As for `O=C1COCC2(CN(Cc3ccsc3)C2)CN1Cc1cccc(OC(F)(F)F)c1`, the Potency was 17.2 µM (active). As to `O=C(Cc1ccccc1)NCC1CN(Cc2cccc(Cl)c2)CC12CN(c1ccccc1)C2` (centres undefined), the “activity change, negative = inhibition” value is 5.28%. Still for that read-out and setting: to `O=C(NCc1ccccc1)N1CCC(c2nc(C3CCOCC3)no2)CC1` belongs 13%; to `CCCCc1ccc(NC(=O)CSC2=C(C#N)C(c3ccco3)C3=C(CCCC3=O)N2)cc1` (centres undefined), -11.9%. As to `CCc1noc(-c2cccn3c(CNC(=O)c4ccc(Cl)cc4)nnc23)n1`, the “activity change, negative = inhibition” value was 16.2%.

Consider `CC(C)c1cc(C(=O)NC2CCN(c3ncccc3C#N)CC2)n(C)n1`, for which the “activity change, negative = inhibition” value is 5.19%. Still for that read-out and setting: then `COc1ccc(CNC[C@H]2COCc3nc4cc(C(F)(F)F)ccc4n32)cn1`, with 14.2% [at 43.1 µM]. As for `O=C(CCS(=O)(=O)c1cc(Br)cc2c1N(C(=O)C1CC1)CC2)Nc1ccc(Br)cc1F`, the Potency is 3.35 µM (active).
